Compound activity from PubChem BioAssay.
Rows were chosen to be rich in hits. Some 3.1% of all compounds tested hit in one or more screens of this group.
Nrf2 block – Nrf2 qHTS screen for inhibitors; A549 ARE-Fluc reporter, luciferase luminescence, 18-24 h; Potency, µM (top dose mostly 46 µM), actives largely listed as inhibitors; AID 504444, 2011; 360,000 tested, 2.1% active; also: nearly all actives have a fitted effect of over 60% in size
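Concentration-response testing used A549 ARE_Fluc cells at 5000 cells/well. Following an 18-24 h compound incubation, viability was read by fluorescence (Ex 405/Em 525) and luciferase output by luminescence.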
rTrxR1 inhibitor – qHTS Assay for Inhibitors of Mammalian Selenoprotein Thioredoxin Reductase 1 (TrxR1): qHTS | Thioredoxin reductase 1, cytoplasmic (Rattus norvegicus), O89049 | recombinant rTrxR1, NADPH fluorescence consumption, selenite substrate | Potency, µM (doses to about 114 µM), hits mostly inhibitors | 390,000 tested, 1% active; also: nearly all actives have a fitted effect of over 65% in size
Target sequence (O89049 whole entry, looked up): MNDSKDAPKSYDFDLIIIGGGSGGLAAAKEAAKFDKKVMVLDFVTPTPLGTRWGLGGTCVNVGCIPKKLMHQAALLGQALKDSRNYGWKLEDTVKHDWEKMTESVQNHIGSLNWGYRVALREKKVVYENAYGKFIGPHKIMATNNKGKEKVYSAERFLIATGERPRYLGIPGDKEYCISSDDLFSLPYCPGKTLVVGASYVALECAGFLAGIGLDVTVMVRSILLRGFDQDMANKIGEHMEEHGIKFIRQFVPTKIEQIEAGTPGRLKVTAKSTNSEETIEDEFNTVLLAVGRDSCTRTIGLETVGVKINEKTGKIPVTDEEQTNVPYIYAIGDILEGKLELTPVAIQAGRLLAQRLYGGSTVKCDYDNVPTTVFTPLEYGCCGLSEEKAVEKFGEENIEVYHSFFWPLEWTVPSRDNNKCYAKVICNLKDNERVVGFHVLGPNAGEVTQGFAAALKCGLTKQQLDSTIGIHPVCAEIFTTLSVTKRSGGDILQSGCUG
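Rat TrxR1 (90 nM in the dispensed reagent) was pre-reduced with 400 uM NADPH for 5 min at room temperature, then incubated with compound for 15 min. After 400 uM selenite was added, NADPH fluorescence (Ex 340/Em 450 nm) was followed for 8 min.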
mIDH1 inhibitor – qHTS for Inhibitors of mutant isocitrate dehydrogenase 1 (IDH1): qHTS; IDH1-R132H enzyme, NADPH consumption, diaphorase/resazurin fluorescence; Potency, µM (titrated, usually from 76.6 µM), most hits filed as inhibitors; 390,000 tested, 0.093% active; AID 602179, 2012; also: nearly all actives have a fitted effect of over 65% in size
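IDH1-R132H (0.5 ug/mL) preincubated 30 min with compound, then NADPH (0.016 mM) and alpha-KG (2 mM) added; 80 min at RT, pH 7.5. Remaining NADPH coupled via diaphorase/resazurin to fluorescence (540/590 nm); concentration-response curves normalized to no-enzyme control.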
TrxR1 substrate – qHTS Assay for Substrates of Mammalian Selenoprotein Thioredoxin Reductase 1 (TrxR1): qHTS; purified TrxR1 substrate turnover, NADPH consumption readout; Potency, µM (highest dose often 114 µM); 390,000 tested, 0.01% active; AID 588456, 2011; also: nearly all actives have a fitted effect of over 50% in size
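Rat TrxR1, dispensed at 90 nM, was prereduced with 400 uM NADPH (final) for 5 min at ~22 deg C, then incubated with compound 15 min before 400 uM selenite. A first-read NADPH fluorescence drop versus no-compound background flagged substrates.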
A549 viability – Nrf2 qHTS screen for inhibitors: counterscreen for cytotoxicity; A549 ARE-Fluc cells, CellTiter-Fluor viability, 18-24 h; 390,000 tested, 0.16% active; Potency, µM (series often up to 46 µM), most hits filed as inhibitors; AID 504648, 2011
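A549 ARE-Fluc cells in 5% FBS OPTI-MEM, 5000 cells/well, rested 2 h then exposed to compounds in concentration-response for 18-24 h at 37 °C. Viability by CellTiter-Fluor fluorescence (Ex 405/Em 525) after 30 min; luciferase luminescence (BugLite, 15 min, RT) read afterwards.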
Mito fusion act – qHTS Assay for Small Molecule Inhibitors of Mitochondrial Division or Activators of Mitochondrial Fusion. 320,000 tested, 0.23% active. Potency, µM (doses to about 46.1 µM), most hits filed as activators. S. cerevisiae fusion-defective mutant growth rescue, CellTiterGlo 48 h; also: nearly all actives have a fitted effect of over 45% in size
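S. cerevisiae fusion-defective temperature-sensitive mutants (e.g. fzo1-1, mgm1-5) grown 48 h at 37C in YPEG (ethanol/glycerol non-fermentable) medium with 23 nl compound per well; growth rescue read as CellTiterGlo luminescence.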
Hits are given with their value; - = inactive; ? = inconclusive; . = no result given; [ ] = remark or other dose. Calls follow the shape of the dose curve; as a rule, active = well fitted curve in the direction sought with a large enough effect; inconclusive = small, poorly fitted or top-dose-only effect, or another doubt; inactive = no such curve, though single readings can be large; an effect the other way counts as inactive or inconclusive.

SMILES	Nrf2 block	rTrxR1 inhibitor	mIDH1 inhibitor	TrxR1 substrate	A549 viability	Mito fusion act
O=C(NCCc1cn2ccccc2n1)c1cc(COc2ccc3ncccc3c2)on1	16µM	-	-	-	?	-
O=C(C1CCC1)N1CCN(c2ccnc3cc(Cl)ccc23)CC1	-	-	-	-	-	-
CN(C)/[N+]([O-])=N/Oc1cc(O/[N+]([O-])=N/N2CCCC2CO)c([N+](=O)[O-])cc1[N+](=O)[O-] (centres undefined)	-	?	.	-	?	.
Cc1cc2c(cc1C)N[C@]1(C[C@H]3CCCC(=O)N4CC[C@@H](C1)[C@@H]34)C(=NCc1ccccc1)N2	.	-	.	-	.	.
COc1ccc(OC)c(CNS(=O)(=O)c2ccc(-c3cc(C(F)(F)F)on3)s2)c1	16µM	-	-	-	-	.
Cc1cccc(C)c1OCc1cc(C(=O)NCC2CCCCC2)no1	-	-	-	-	-	-
CC(=O)c1cccc(NC(=O)c2ccc(CN3CCc4ccccc4C3)cc2)c1	-	-	-	-	-	-
CCCCCCNC(=O)c1cc(-c2ccco2)nc2ccccc12	-	3.5µM	-	-	-	-
O=C(Nc1ccc2oc(-c3ccc4ccccc4c3)nc2c1)c1cccc(Cl)c1Cl	-	-	-	-	-	.
Cc1ccc(S(=O)(=O)N2CCCCC2)cc1NC(=O)CSc1nncn1-c1ccccc1	18µM	-	-	-	-	-
COc1ccc(/C=C2\CCCC3C2=NN(C(=O)CSc2ncn[nH]2)C3c2ccc(OC)cc2)cc1 (centres undefined)	?	-	-	-	-	-
CCOC(=O)/C(C#N)=C\c1cn(C)c2ccccc12	-	-	-	-	-	-
CN(C)/C=C1/C=C(c2ccccc2)OC1=O	-	22.4µM	-	-	-	-
CCc1cccc(-n2c(C)nc3c(cnn3-c3ccc(Cl)cc3)c2=O)c1	16.4µM	-	-	-	-	.
CSc1ccc(NC(=O)Nc2cccn(Cc3ccccc3)c2=O)cc1	11.6µM	-	-	-	?	-
Cc1cc(C(=O)COc2cccnc2[N+](=O)[O-])c(C)n1-c1ccccc1F	?	-	-	-	-	-
O=c1c2ccccc2nc(/C=C/c2cccc(Br)c2)n1CCCO	-	-	-	-	-	11.2µM
Cc1cccc(NS(=O)(=O)c2ccc(C(=O)NCC(c3ccco3)N3CCCCC3)cc2)c1C (centres undefined)	21µM	-	-	-	-	-
COc1cc(/C=N/NC(=O)c2cc(-c3ccccc3Cl)nc3ccccc23)cc(OC)c1O	-	-	-	-	-	.
CCc1nnc(NS(=O)(=O)c2ccc(NC(=S)NC(=O)c3ccc(OC)cc3)cc2)s1	-	11µM	-	-	-	-
CCc1nn2c(=O)cc(NC3CNC3)nc2s1	-	.	.	.	-	.
Cc1nc(SCC(=O)N2CCOCC2)c2c(C)c(C)sc2n1	-	-	-	-	-	-
COc1ccc(OC)c(CNC(=O)CCCn2ccc3cc(S(=O)(=O)N4CCCC4)ccc32)c1	15µM	-	-	-	?	-
O=C1OC(NC(=O)c2ccccc2)C(n2cc(CO)nn2)=C1Cl (centres undefined)	-	10µM	-	-	-	-
CC(=O)c1ccc(N(C(=O)CNC(=O)c2ccco2)C(C(=O)NC2CCCC2)c2ccco2)cc1 (centres undefined)	-	-	-	-	-	-
SMILES	Nrf2 block	rTrxR1 inhibitor	mIDH1 inhibitor	TrxR1 substrate	A549 viability	Mito fusion act
CC(=NNc1nc2ccccc2o1)c1cc2ccccc2cn1	?	-[11.4 µM]	-	-	10.3µM	.
O=C(COc1ccccc1C(=O)Nc1ccccc1)NCCCCc1ccccc1	.	-	.	-	.	.
C/C(=N\NC(=O)c1nnn(-c2nonc2N)c1-c1ccccc1)c1ccccc1O	4.6µM	-	-	-	-	-
Cc1ccc(/C=C/C(=O)Nc2nnc(C)s2)o1	-	28µM	-	-	-	-
CC(=O)C1CCC2C3CCC4=CC(=O)CC[C@]4(C)[C@@]3(F)C(O)C[C@]12C (some centres undefined)	2.9µM	-	-	-	-	-
Cc1cc2c(s1)c1cnn(Cc3c(F)ccc(Cl)c3F)c(=O)c1n2C	-	.	.	.	-	.
O=C(NCc1cccs1)c1ccc(Cn2c(SCc3ccccc3)nc3cccnc32)cc1	25.9µM	-	-	-	?	.
CCOC(=O)C1=C(CN2CCN(c3cc(C)ccc3C)CC2)NC(=O)NC1c1ccccc1 (centres undefined)	?	-	-	-	-	.
O=C(c1cccc(S(=O)(=O)N2CCCCC2)c1)N1CCCCC1	-	-	-	-	-	-
O=C(C1CCC(CNS(=O)(=O)c2cccc3nsnc23)CC1)N1CCN(c2ccccn2)CC1 (centres undefined)	20.6µM	-	-	-	-	-
CCOC(=O)c1cccc(NC(=O)c2ccc3nc(CCc4ccccc4)oc3c2)c1	.	-	-	-	-	.
O=C(OCc1nc(-c2ccccc2)oc1COC(=O)c1ccco1)c1ccco1	-	3.2µM	-	-	-	-
CC[n+]1c(/C=C/C=C2/N(C)c3ccccc3C2(C)C)sc2ccccc21	.	-	.	-	.	-
O=C(c1ccc(Cn2c(=O)[nH]c3ccccc3c2=O)cc1)N1CCN(c2ccc(F)cc2)CC1	10µM	-	-	-	-	-
CN(C)S(=O)(=O)c1ccc(NC(=O)N2CCN(c3cccc(C(F)(F)F)c3)CC2)cc1	23.1µM	-	-	-	?	-
CS(=O)c1nc(-c2ccc(Br)cc2)cc(-c2ccccc2)c1C#N (centres undefined)	14.6µM	-	-	-	?	?
O=C(Nc1cccc(C(F)(F)F)c1)c1ccc2snnc2c1	-	-	-	-	-	.
CC(=O)C1=C(C)NC(SCC(=O)c2cc(Cl)ccc2Cl)=C(C#N)C1c1ccco1 (centres undefined)	7.3µM	?	-	-	?	-
Cc1ccc(C2C(C#N)=C(N)SC(N)=C2C#N)c(C)c1	-	2.8µM	-	-	-	-
Cn1cc(C(=O)c2ccc(Cl)cc2Cl)cc1C(=O)N/N=C(\N)COc1ccccc1	?	-	-	-	-	-
COc1ccc(/C(C)=N/Nc2nc(C)cc(-c3ccccc3)n2)cc1	15µM	-	-	-	-	.
